Compounds without any hit were thinned out: in the full panel of roughly 79,000, 15% have a hit. Activity calls are given as the source filed them. Rule as the data show it: active = growth inhibition above about 70%; inactive = the rest.
Columns and labels:
[1] = NCI Yeast Anticancer Drug Screen. Data for the rad50 strain (AID 155);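 also: 0% = growth of vehicle-only cultures of the same strain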; details: S. cerevisiae rad50 strain growth inhibition, hits give high values
Procedure, shortened: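 Yeast carrying a defined DNA repair defect were exposed to test compounds, and growth was compared with vehicle-treated controls to give percent inhibition.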

[2] = NCI Yeast Anticancer Drug Screen. Data for the mec2-1 strain (AID 157); details: S. cerevisiae mec2-1 strain, hits give high values
Procedure, shortened: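 Strain: mec2-1 (DNA repair/cell cycle alteration). Compound exposure, then growth measured; inhibition expressed relative to vehicle.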

[3] = NCI Yeast Anticancer Drug Screen. Data for the sgs1 mgt1 strain (AID 161);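 also: 0% = growth of cultures given vehicle only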; details: S. cerevisiae sgs1 mgt1 strain, hits give high values
Procedure, shortened: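 Genetically altered yeast, compound exposure, growth inhibition relative to vehicle.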

[4] = NCI Yeast Anticancer Drug Screen. Data for the cln2 rad14 strain (AID 165);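 also: 0% = growth equal to vehicle treated cultures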; details: S. cerevisiae cln2 rad14 strain, hits give high values
Procedure, shortened: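 Compounds are applied to the cln2 rad14 yeast strain, and growth is then compared with that of vehicle-treated cultures to give inhibition.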

[5] = NCI Yeast Anticancer Drug Screen. Data for the bub3 strain (AID 167); details: S. cerevisiae bub3 mutant strain, hits give high values
Procedure, shortened: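 Compounds were applied to a genetically altered yeast strain carrying a cell-cycle control defect. Growth inhibition was scored against vehicle-treated controls.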

[6] = NCI Yeast Anticancer Drug Screen. Data for the mlh1 rad18 strain (AID 175); details: S. cerevisiae mlh1 rad18 strain growth inhibition, hits give high values
Procedure, shortened: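 Read-out is yeast growth inhibition, calculated against vehicle-only controls. The compound was applied to a strain engineered with DNA damage repair alterations.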

[7] = at 5.0 µM (retest, dose inferred, filed as 0.5)
[8] = at 50.0 µM (retest, dose inferred, filed as 5.0)

Measured: growth inhibition

Cc1ccc(C(Cl)(c2ccc(C)cc2)c2ccc(C)cc2)cc1
active: [1]; [8] 90% | [2]; [8] 93% | [2]; at 50.0 µM 93.1% | [3]; [8] 93% | [3]; at 50.0 µM 97.5% | [4]; [8] 90% | [4]; at 50.0 µM 94.5% | [5]; [7] 87% | [5]; [8] 92% | [5]; at 50.0 µM 97.2% | [6]; [8] 91% | [6]; at 50.0 µM 92.2%
inactive: [1]; [7] 3% | [1]; at 50.0 µM 67.5% | [2]; [7] 39% | [3]; [7] -3% | [4]; [7] -2% | [6]; [7] 11%

CCCCCC(C1SC(=S)NC1=O)C1SC(=S)NC1=O (stereo not given)
inactive: [1]; [7] 1% | [1]; [8] -3% | [2]; [7] 2% | [2]; [8] 1% | [3]; [7] 5% | [3]; [8] 6% | [4]; [7] -1% | [4]; [8] -1% | [5]; [7] 0% | [5]; [8] 0% | [6]; [7] 0% | [6]; [8] 3%
active: [1]; at 50.0 µM 96.8% | [2]; at 50.0 µM 93.2% | [3]; at 50.0 µM 95% | [4]; at 50.0 µM 83% | [5]; at 50.0 µM 97.6% | [6]; at 50.0 µM 81.8%

S=C(CSc1ccccc1)Nc1cccc2ccccc12
inactive: [1]; [7] 15% | [2]; [7] -12% | [2]; [8] 51% | [2]; at 50.0 µM 28.4% | [3]; [7] -4% | [3]; [8] 67% | [3]; at 50.0 µM 31.3% | [4]; [7] -11% | [4]; at 50.0 µM 58.5% | [5]; [7] 4% | [6]; [7] 1%
active: [1]; [8] 82% | [1]; at 50.0 µM 77% | [4]; [8] 72% | [5]; [8] 81% | [5]; at 50.0 µM 81.7% | [6]; [8] 81% | [6]; at 50.0 µM 79.5%

CC1SC2=NC3=C(c4ccccc4C3=O)C(c3ccc(Cl)cc3)N2C1=O (stereo not given)
active: [1]; [8] 75% | [2]; [8] 81% | [3]; at 50.0 µM 73.2% | [4]; [8] 84% | [5]; [8] 88% | [6]; [8] 91%
inactive: [1]; [7] -3% | [1]; at 50.0 µM 58.7% | [2]; [7] -28% | [2]; at 50.0 µM 33.8% | [3]; [7] -6% | [3]; [8] 69% | [4]; [7] 14% | [4]; at 50.0 µM 56.3% | [5]; [7] -3% | [5]; at 50.0 µM 51.8% | [6]; [7] -17% | [6]; at 50.0 µM 53.4%

O=C1CSC(Cc2nc3ccccc3[nH]2)=N1
inactive: [1]; [7] 30% | [2]; [7] 26% | [3]; [7] 44% | [4]; [7] 36% | [4]; [8] 55% | [4]; at 50.0 µM 69% | [5]; [7] 22% | [6]; [7] 48%
active: [1]; [8] 79% | [1]; at 50.0 µM 76.7% | [2]; [8] 79% | [2]; at 50.0 µM 79.5% | [3]; [8] 87% | [3]; at 50.0 µM 73% | [5]; [8] 71% | [5]; at 50.0 µM 77.8% | [6]; [8] 90% | [6]; at 50.0 µM 74.9%

CCc1ccc(C)nc1
inactive: [1]; [7] -1% | [1]; [8] -3% | [1]; at 50.0 µM 20.9% | [2]; [7] 1% | [2]; [8] -1% | [2]; at 50.0 µM 1.05% | [3]; [7] 3% | [3]; [8] 0% | [3]; at 50.0 µM 1.1% | [4]; [7] 0% | [4]; [8] 3% | [4]; at 50.0 µM 0.85% | [5]; [7] -2% | [5]; [8] -5% | [6]; [7] 1% | [6]; [8] -2% | [6]; at 50.0 µM -1.05%
active: [5]; at 50.0 µM 98.7%

COC(=O)C1(OC(=O)CCC(=O)O)C(=O)NC2=C1C(=O)c1ccccc1C2=O (stereo not given)
inactive: [1]; [7] 1% | [1]; [8] 9% | [2]; [7] 2% | [2]; [8] -58% | [2]; at 50.0 µM 12% | [3]; [7] 2% | [3]; [8] 13% | [3]; at 50.0 µM 47.8% | [4]; [7] 2% | [4]; [8] 6% | [4]; at 50.0 µM 38.5% | [5]; [7] -42% | [5]; [8] 16% | [5]; at 50.0 µM 32.9% | [6]; [7] 1% | [6]; [8] 17% | [6]; at 50.0 µM 47.2%
active: [1]; at 50.0 µM 75.8%

CC(C)COP(=O)(OCC(C)C)C(NS(=O)(=O)c1ccccc1)(C(F)(F)F)C(F)(F)F
active: [2]; at 50.0 µM 82.7% | [6]; at 50.0 µM 90.2%
inactive: [1]; [7] 4% | [1]; [8] 11% | [1]; at 50.0 µM 63.5% | [2]; [7] -12% | [2]; [8] -2% | [3]; [7] 7% | [3]; [8] -5% | [3]; at 50.0 µM -2.35% | [4]; [7] 27% | [4]; [8] 42% | [4]; at 50.0 µM 6.85% | [5]; [7] -6% | [5]; [8] 8% | [5]; at 50.0 µM -3.8% | [6]; [7] 0% | [6]; [8] 3%

O=C1c2ccccc2C(=O)c2cc(S(=O)(=O)Cl)ccc21
active: [1]; [8] 99% | [1]; at 50.0 µM 76.1% | [2]; [7] 97% | [2]; [8] 99% | [3]; [7] 94% | [3]; [8] 98% | [4]; [8] 99% | [5]; [7] 98% | [5]; [8] 99% | [5]; at 50.0 µM 72.5% | [6]; [8] 99% | [6]; at 50.0 µM 75.8%
inactive: [1]; [7] 68% | [2]; at 50.0 µM 60.9% | [3]; at 50.0 µM 69.2% | [4]; [7] 55% | [4]; at 50.0 µM -49.5% | [6]; [7] 59%

COc1cc(F)ccn1
inactive: [1]; [7] 2% | [1]; [8] 0% | [1]; at 50.0 µM -4.75% | [2]; [7] 5% | [2]; [8] 4% | [2]; at 50.0 µM -11.4% | [3]; [7] 2% | [3]; [8] 2% | [3]; at 50.0 µM -12.5% | [4]; [7] 1% | [4]; [8] 4% | [4]; at 50.0 µM 12.8% | [5]; [7] -2% | [5]; [8] -4% | [5]; at 50.0 µM 46% | [6]; [7] -4% | [6]; [8] -3% | [6]; at 50.0 µM -18.2%

From PubChem BioAssay (NCI)
